Data on 31 sequences can be found in the supplement of paper PMC3545927.

The other results are listed elsewhere or left out. No count for the full screen is at hand.

The test deals with furin, P09958. The test is described as follows: furin cleavage Z-score vs untreated control; higher = more cleavage, active = 3.5 or more, inactive = 1 or less, 8 variable residues between constant flanks. In a few lines: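 Purified furin digested bead-held 8-mer peptide–cDNA fusions at 1:10 enzyme:substrate in 0.01 ml of 50 mM HEPES pH 7.5 with CaCl2 and NaCl for 7.5, 15 or 30 min. The cleavage Z-score compares sequencing counts of released DNA with furin-free reactions on a log scale, with lowess adjustment and median absolute deviation scaling.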
Sequence of furin, P09958 (P09958 whole entry, the tested form may be a part): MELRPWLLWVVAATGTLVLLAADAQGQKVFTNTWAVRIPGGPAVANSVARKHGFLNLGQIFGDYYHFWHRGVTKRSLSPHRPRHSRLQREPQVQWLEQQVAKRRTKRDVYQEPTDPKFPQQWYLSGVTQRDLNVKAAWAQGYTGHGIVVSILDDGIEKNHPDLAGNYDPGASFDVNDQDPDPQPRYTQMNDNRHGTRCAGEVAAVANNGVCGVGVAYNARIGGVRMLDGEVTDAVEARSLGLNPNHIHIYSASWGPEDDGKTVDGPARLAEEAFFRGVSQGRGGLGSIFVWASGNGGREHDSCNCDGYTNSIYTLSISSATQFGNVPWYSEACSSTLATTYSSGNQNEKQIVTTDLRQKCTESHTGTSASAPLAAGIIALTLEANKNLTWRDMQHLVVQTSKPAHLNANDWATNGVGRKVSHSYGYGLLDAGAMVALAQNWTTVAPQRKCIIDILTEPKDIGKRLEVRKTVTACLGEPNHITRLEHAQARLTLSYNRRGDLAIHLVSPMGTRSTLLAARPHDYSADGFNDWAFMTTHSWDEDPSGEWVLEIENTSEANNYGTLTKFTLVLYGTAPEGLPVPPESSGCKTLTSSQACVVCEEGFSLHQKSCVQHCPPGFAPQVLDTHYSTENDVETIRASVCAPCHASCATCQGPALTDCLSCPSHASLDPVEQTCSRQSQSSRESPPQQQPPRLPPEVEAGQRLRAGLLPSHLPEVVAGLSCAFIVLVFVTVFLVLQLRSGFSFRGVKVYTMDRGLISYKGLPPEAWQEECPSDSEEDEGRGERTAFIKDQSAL

In the case of CAMWPLLLLLAGNASASA [HC557], the “furin cleavage Z-score” value by setting is: (7.5 min) 0.169 (inactive); (15 min) 0.292 (inactive); (30 min) -0.0686 (inactive).

On to CAQVLPCSFTAGNASASA [HC497], for which the “furin cleavage Z-score” value was 1.05 (7.5 min), -1.13 (inactive) (15 min) and 0.347 (inactive) (30 min).

For the sequence CAVVCCSMHYAGNASASA [HC2075], the “furin cleavage Z-score” value runs as follows: (7.5 min) -0.613 (inactive); (15 min) 1.54; (30 min) 1.45.

In the case of CASSTSGITGAGNASASA [HC1338], the “furin cleavage Z-score” value is, setting by setting: (7.5 min) -0.675 (inactive); (15 min) -0.0853 (inactive); (30 min) -0.923 (inactive).

With CAELVTSTWVAGNASASA [HC2165], the “furin cleavage Z-score” value is, setting by setting: (7.5 min) 1.19; (15 min) -1.53 (inactive); (30 min) 0.617 (inactive).

In the case of CAGSLRKKRLAGNASASA [FS-1528], the “furin cleavage Z-score” value runs as follows: (7.5 min) 8.24 (active); (15 min) 9.41 (active); (30 min) 8.69 (active).

As for CALPPIIQRLAGNASASA [HC1600], the “furin cleavage Z-score” value by setting is: (7.5 min) -1.17 (inactive); (15 min) -0.382 (inactive); (30 min) -0.2 (inactive).

For the sequence CAQYWRDKRLAGNASASA [FS-1154], the “furin cleavage Z-score” value runs as follows: (7.5 min) 0.77 (inactive); (15 min) 0.402 (inactive); (30 min) 0.0823 (inactive).

For CATPARKKRLAGNASASA [FS-729], the “furin cleavage Z-score” value by setting is: (7.5 min) 7.39 (active); (15 min) 8.85 (active); (30 min) 8.77 (active).

For the sequence CALSDRKKRLAGNASASA [FS-1137], the “furin cleavage Z-score” value is, setting by setting: (7.5 min) 4.97 (active); (15 min) 5.99 (active); (30 min) 4.87 (active).

On to CALMHRKKRLAGNASASA [FS-351], for which the “furin cleavage Z-score” value reads like this: (7.5 min) 8.68 (active); (15 min) 11 (active); (30 min) 9.08 (active).

CASVVTSTWVAGNASASA [HC2157]: the “furin cleavage Z-score” value is, setting by setting: (7.5 min) 1.21; (15 min) -0.109 (inactive); (30 min) 0.831 (inactive).

On to CAGEPGDPDLAGNASASA [HC1357], for which the “furin cleavage Z-score” value is, setting by setting: (7.5 min) -1.27 (inactive); (15 min) -0.0644 (inactive); (30 min) 0.75 (inactive).

For the sequence CAWVPCHRPSAGNASASA [HC2308], the “furin cleavage Z-score” value reads like this: (7.5 min) -0.717 (inactive); (15 min) 2.59; (30 min) 0.688 (inactive).

On to CAEVPCHRESAGNASASA [HC2392], for which the “furin cleavage Z-score” value was 0.318 (inactive) (7.5 min), 1.09 (15 min) and 0.395 (inactive) (30 min).

For the sequence CADFSLDPTFAGNASASA [HC892], the “furin cleavage Z-score” value reads like this: (7.5 min) 0.169 (inactive); (15 min) -0.616 (inactive); (30 min) -1.12 (inactive).

With CATTGEIPFYAGNASASA [HC845], the “furin cleavage Z-score” value is, setting by setting: (7.5 min) -1.32 (inactive); (15 min) -1.97 (inactive); (30 min) 0.0887 (inactive).

Take CAVQEDAASLAGNASASA [HC1535]: the “furin cleavage Z-score” value runs as follows: (7.5 min) -1.62 (inactive); (15 min) -0.428 (inactive); (30 min) -0.272 (inactive).

CALCSALYVGAGNASASA [HC296]: the “furin cleavage Z-score” value is, setting by setting: (7.5 min) -0.409 (inactive); (15 min) -0.564 (inactive); (30 min) 0.88 (inactive).

For CAMFECSQHLAGNASASA [HC1687], the “furin cleavage Z-score” value was -0.00522 (inactive) (7.5 min), -0.149 (inactive) (15 min) and -0.982 (inactive) (30 min).

As to CAVVCWSMSYAGNASASA [HC87], the “furin cleavage Z-score” value is -0.794 (inactive) (7.5 min), -0.454 (inactive) (15 min) and -0.791 (inactive) (30 min).

On to CARSQRSWRLAGNASASA [FS-1162], for which the “furin cleavage Z-score” value is, setting by setting: (7.5 min) -0.897 (inactive); (15 min) -0.415 (inactive); (30 min) -1.15 (inactive).

Turning to CATPRRQKRLAGNASASA [FS-881], the “furin cleavage Z-score” value (7.5 min) was 9.61 (active), the “furin cleavage Z-score” value (15 min) is 11.3 (active) and the “furin cleavage Z-score” value (30 min) was 9.49 (active).

Consider CAPGPRPRRDAGNASASA [FS-472], for which the “furin cleavage Z-score” value runs as follows: (7.5 min) 14.1 (active); (15 min) 15 (active); (30 min) 10.8 (active).

CAGSRRPRRDAGNASASA [FS-789]: the “furin cleavage Z-score” value is, setting by setting: (7.5 min) 13.1 (active); (15 min) 13 (active); (30 min) 10.2 (active).

Turning to CAPLARAAWEAGNASASA [HC1566], the “furin cleavage Z-score” value was 0.967 (inactive) (7.5 min), 1.75 (15 min) and 0.234 (inactive) (30 min).

On to CAPLARPRRDAGNASASA [FS-556], for which the “furin cleavage Z-score” value by setting is: (7.5 min) 9.88 (active); (15 min) 7.62 (active); (30 min) 6.73 (active).

Take CAPEPREQRDAGNASASA [FS-1045]: the “furin cleavage Z-score” value by setting is: (7.5 min) -0.201 (inactive); (15 min) -0.175 (inactive); (30 min) -0.45 (inactive).

As for CAGSRRWGRYAGNASASA [FS-167], the “furin cleavage Z-score” value reads like this: (7.5 min) -0.565 (inactive); (15 min) 1.19; (30 min) 2.01.

For the sequence CAKHNRPRRDAGNASASA [FS-602], the “furin cleavage Z-score” value was 12.5 (active) (7.5 min), 11.7 (active) (15 min) and 9.21 (active) (30 min).

Regarding CARSPRPRGDAGNASASA [FS-3090], the “furin cleavage Z-score” value reads like this: (7.5 min) 0.374 (inactive); (15 min) -0.595 (inactive); (30 min) 0.318 (inactive).
